Results from PubChem BioAssay AID1159580 (chemical genetic matrix, 2015).
Hit rate of the full screen: of about 5,500 compounds, about 2,000 (36%) were called active. About 18% were inconclusive and are not listed. Cut-off read from the data, not from the text of the source: active = normalized growth mostly below about 0.91 (no sharp cut-off); inconclusive = no clear call, values can overlap the other calls; inactive = mostly above about 0.92. Some of the results follow.

Experiment: chemical genetic growth profiling, strain panel (AID 1159580);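 note: tested at 20 µM; growth read once vehicle control cultures reached saturation at 30 °C; 1 = growth at the plate median or of vehicle wells; lower values mean less growth of the strain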
Conditions: S. cerevisiae deletion strains, growth OD

Measured: normalized growth

C=C1CC2C3C=C(C)C4=CC(=O)CC[C@]4(C)C3CC[C@]2(C)[C@@]1(OC(C)=O)C(C)=O (stereo partly drawn)
inactive: locus YHR030C, strain SLT2, stronger effect = lower value 0.955 | locus YHR079C, strain IRE1, stronger effect = lower value 0.933 | locus YJL095W, strain BCK1, stronger effect = lower value 0.955 | locus YJR066W, strain TOR1, stronger effect = lower value 0.922 | locus YLR113W, strain HOG1, stronger effect = lower value 0.92 | locus YNL183C, strain NPR1, stronger effect = lower value 0.876 | locus YOR231W, strain MKK1, stronger effect = lower value 0.955 | locus YPL256C, strain CLN2, stronger effect = lower value 0.916
